# A selection: hits, their analogues and other compounds. The true share with any hit is near 1.3%.
# AmpC detergent: AmpC beta-lactamase inhibition with detergent present; P00811; AmpC hydrolysis of nitrocefin, absorbance 480 nm, 0.01% Triton; Potency, µM (titrated, usually from 114 µM), inactives show at the top dose activity change, negative = inhibition, actives largely listed as inhibitors; 0.041% of 370,000 active; AID 485294;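 further: 0% = no-compound wells and -100% = no-enzyme wells; nearly all actives have a fitted effect of over 25% in size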
# Target sequence (P00811 whole entry, looked up): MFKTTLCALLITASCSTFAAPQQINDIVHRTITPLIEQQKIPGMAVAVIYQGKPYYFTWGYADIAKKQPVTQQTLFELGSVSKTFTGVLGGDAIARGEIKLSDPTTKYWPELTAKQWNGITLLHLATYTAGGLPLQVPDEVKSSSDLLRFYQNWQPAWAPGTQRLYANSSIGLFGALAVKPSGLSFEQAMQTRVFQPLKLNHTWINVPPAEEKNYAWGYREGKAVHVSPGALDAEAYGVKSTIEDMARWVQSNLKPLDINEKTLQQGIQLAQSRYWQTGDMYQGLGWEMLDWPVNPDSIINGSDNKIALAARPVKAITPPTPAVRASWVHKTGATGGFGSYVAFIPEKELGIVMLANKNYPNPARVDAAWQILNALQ
#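 AmpC (5.3 nM in the dispensed reagent) in 20 mM phosphate pH 7.0 with 0.01% (detergent screen) or 0.0001% Triton X-100 was preincubated with compounds for 15 min at room temperature. Nitrocefin was then added from an 800 uM solution, and hydrolysis was followed at 480 nm.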
# AmpC no deterg: blocks E. coli AmpC beta-lactamase in detergent-free assay | 0.52% of 330,000 active | P00811 | AmpC nitrocefin hydrolysis, absorbance 480 nm, 0.0001% Triton | Potency, µM (titrated, usually from 57.1 µM), for inactives: top-dose activity change, negative = inhibition, usual class: inhibitors;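 further: plate controls were no compound for no effect and no enzyme for full effect; nearly all actives have a fitted effect of over 20% in size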
#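 AmpC (5.3 nM in the dispensed reagent) in 20 mM phosphate pH 7.0 with 0.01% (detergent screen) or 0.0001% Triton X-100 was preincubated with compounds for 15 min at room temperature. Nitrocefin was then added from an 800 uM solution, and hydrolysis was followed at 480 nm.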
# LmPK inh: LmPK (Leishmania mexicana) enzyme inhibition. 0.37% of 290,000 active. AID 1721. purified LmPK, Kinase-Glo ATP luminescence, 1 h. Q27686. Potency, µM (series often up to 57.5 µM), inactives show at the highest dose activity change, negative = inhibition, most hits filed as inhibitors
#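 ATP generated from ADP (0.1 mM) and PEP (0.5 mM) by 0.1 nM LmPK over 1 h at room temperature (pH 7.2 imidazole buffer) was detected by coupled luciferase luminescence. Values were normalized to uninhibited and no-enzyme wells.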
# Giardia FBPA inh-1: inhibitors of Giardia lamblia fructose-1,6-bisphosphate aldolase; purified Giardia FBPA; Potency, µM (top dose mostly 59.6 µM), without a hit: top-dose activity, negative = inhibition, usual class: inhibitors; 0.71% of 290,000 active; AID 2451; further: nearly all actives have a fitted effect of over 55% in size
#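 40 nM FBPA preincubated 10 min at RT with compound (up to 57.5 uM final), then substrate plus GAPDH/TPI/NAD/arsenate coupling and diaphorase/resazurin added. Fluorescence read after 20 min at RT, 525/598 nm.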
# AMA1-RON2 inh: inhibitors of Plasmodium falciparum AMA1-RON2 interaction; Potency, µM (highest dose often 58.2 µM), without a hit: at the top dose activity change, negative = inhibition, actives largely listed as inhibitors; 0.2% of 360,000 active; AlphaScreen AMA1-biotinylated RON2 peptide binding;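 further: 0% = vehicle wells and -100% = peptide control; nearly all actives have a fitted effect of over 45% in size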
#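 AMA1 (3D7) with his tag at 25 nM final met compounds first, then biotinylated RON2 peptide at 25 nM; detection used donor plus acceptor beads, 10 µg/mL apiece, read by AlphaScreen after 30 min at room temperature.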
# Giardia growth: Giardia lamblia growth inhibition. shares compounds with Giardia FBPA inh-1. Giardia lamblia trophozoite growth inhibition. Potency, µM (titrated, usually from 57.5 µM), for inactives: at the highest dose activity change, negative = inhibition, hits mostly inhibitors. 5% of 1,500 active. AID 2785;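 further: trophozoites exposed to compound for 48 h at 37 °C; nearly all actives have a fitted effect of over 70% in size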
# Mammalian tox: counter-screen for Giardia aldolase inhibitors: mammalian cell toxicity; Potency, µM (highest dose often 57.5 µM), for inactives: top-dose viability change, negative = toxicity, hits mostly inhibitors; shares compounds with Giardia FBPA inh-1; mammalian cell viability counter-screen, qHTS; 4% of 1,500 active;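 further: Chinese hamster ovary cells used as mammalian cytotoxicity surrogate; viability measured as cellular ATP by luminescence; compound exposure lasted 48 h before reading; nearly all actives have a fitted effect of over 60% in size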
# Giardia FBPA inh-2: confirmation of Giardia fructose-bisphosphate aldolase inhibitors. shares compounds with Giardia FBPA inh-1. purified Giardia aldolase enzyme activity, qHTS. Potency, µM (doses to about 57.5 µM), for the others: top-dose activity change, negative = inhibition, usual class: inhibitors. 5% of 1,500 active. AID 2787; further: nearly all actives have a fitted effect of over 45% in size
# Rabbit FBPA inh: selectivity test for Giardia aldolase inhibitors: rabbit aldolase; shares compounds with Giardia FBPA inh-1; Rabbit muscle FBPA enzyme inhibition, selectivity counter-screen; Potency, µM (doses to about 57.5 µM), for the others: at the highest dose activity, negative = inhibition, actives largely listed as inhibitors; 4% of 1,500 active; AID 2794; further: nearly all actives have a fitted effect of over 60% in size
# GAPDH coupling: GAPDH inhibition flagged for Giardia aldolase hits. Potency, µM (titrated, usually from 57.5 µM), for inactives: at the highest dose activity change, negative = inhibition, hits mostly inhibitors. 6% of 1,500 active. AID 2795. shares compounds with Giardia FBPA inh-1. GAPDH coupling enzyme counterscreen, biochemical, qHTS; further: nearly all actives have a fitted effect of over 55% in size
# Active calls of the source: *; ? = inconclusive; . = no result shown; [ ] = dose if it differs, or a comment. The call rests on the fitted dose curve; in most records, active means well fitted curve in the direction sought with a large enough effect; inconclusive means small, poorly fitted or top-dose-only effect, or another doubt; inactive means no such curve, though single readings can be large; an effect the other way counts as inactive or inconclusive. Unless noted, on the % scale 0 is the no-effect control and ±100 the full control effect; potency means the concentration at half of the fitted maximal effect.
SMILES,AmpC detergent,AmpC no deterg,LmPK inh,Giardia FBPA inh-1,AMA1-RON2 inh,Giardia growth,Mammalian tox,Giardia FBPA inh-2,Rabbit FBPA inh,GAPDH coupling
Nc1nc2ccccc2n1S(=O)(=O)c1ccc(Cl)cc1,.,.,.,.,25%,.,.,.,.,.
Cc1cc(C)c(-n2[nH]nnc2=S)c(C)c1,1%,-18%,1%,14µM*,-2%,8%[10.4 µM],14%,5%,6%,10%
CC1(C)Cc2sc3c(=O)[nH]c(=S)[nH]c3c2CO1,-1%,-17%,-7%,10µM*,75%,-5%[38.3 µM],5%,-7%,12%,4%
C[C@@H]1CN([C@@H](C)CO)S(=O)(=O)c2ccc(C#CC(C)(C)O)cc2O[C@H]1CN(C)C(=O)C1CCCCC1,.,.,.,.,1%,.,.,.,.,.
O=C(N/N=C/c1ccccn1)c1ccncc1,-1%,-13%,-1%,-6%,69%,.,.,.,.,.
CCCCC(=O)NC(=S)Nc1nnn(CCC)n1,3%,-9%,-3%,1.8µM*,39%,-6%[38.3 µM],40µM*,-15%,8%,?
CCCCCn1c(=O)[nH]c2cc(C(=O)Nc3ccc(OC)c(OC)c3)ccc2c1=O,-2%,.,.,.,.,.,.,.,.,.
CCOc1ccc(CN(C)CC(=O)Nc2cccc(S(=O)(=O)N(C)c3ccccc3)c2)cc1,-9%,-10%,-17%,20µM*,-25%,?,6%,4%,17%,-1%
N#Cc1c(C#N)c(O)c2ccccc2c1O,-8%,-15%,-4%,20µM*,52%,?,-7%,?,?,?
c1ccc2c3c(cc(N4CCOCC4)c2c1)OC1(N2CCOCC2)CCCCC1O3 (configuration not stated),11%,-4%,3%,0.56µM*,-4%,?,-9%,7.1µM*,?,25µM*
CCCc1cc(-c2n[nH]c(=S)n2-c2cccc(C)c2)cs1,6%,-18%,?,-1%,18%,.,.,.,.,.
Cc1ccc(OC(=O)CN2C(=O)c3ccccc3C2=O)cc1C,2%,-11%,0%,14%,0%,.,.,.,.,.
O=C(Nc1ccc(Cl)c(S(=O)(=O)N2CCOCC2)c1)c1cn2ccccc2n1,2%,-13%,2%,4%,-2%,.,.,.,.,.
O=C(NNc1cccc(Cl)n1)C(F)(F)F,-21%,-19%,10%,20µM*,32%,?,9%,-13%,-2%,1%
O=C(NC(=S)NNC(=O)c1ccccc1O)c1ccccc1,-4%,-26%,2%,?,-61%,?,-21%,0%,2%,-17%
Cn1c2cc(Br)sc2c2cnn(Cc3c(F)cccc3Cl)c(=O)c21,-11%,-24%,.,.,.,.,.,.,.,.
